Measurements: PubChem BioAssay (Tox21)
Records with an inconclusive call do not appear. A number with no mark means an inactive call. Activity calls are given as the source filed them. Calls follow the shape of the full dose curve.

Experiment: qHTS assay to identify small molecule agonists or antagonists of the thyroid stimulating hormone receptor (TSHR) signaling pathway - wild type cell line counter screen (AID 1259384)
Details: HEK293 wild type, cAMP HTRF counter-screen, stronger effect = higher value; series mostly up to 92.4 µM; cAMP activity change: at the top concentration
How it was run: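 Wild-type Hek293 cells, 800/well, 18 h at 37C, then compound with Ro20-1724 for 30 min RT. cAMP by HTRF (cAMP-d2/anti-cAMP cryptate), 1 h RT, fluorescence read. 15 concentrations, triplicates.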
% is scaled to controls: 0 for no effect and ±100 for the full control effect.

Compound | outcome | cAMP activity change [%]
Cc1cc(Cl)ccc1OCCCC(=O)O | inactive | –
O=P(Oc1ccccc1)(Oc1ccccc1)Oc1ccccc1 | inactive | –
CC(C)Oc1cc(-n2nc(C(C)(C)C)oc2=O)c(Cl)cc1Cl | inactive | –
ClC1C(Cl)C(Cl)C(Cl)C(Cl)C1Cl (stereo not given) | inactive | –
CCOc1cc(Oc2ccc(C(F)(F)F)cc2Cl)ccc1[N+](=O)[O-] | inactive | –
C=C(C)C(=O)OCC1CO1 (stereo not given) | inactive | –
C#CCOS(=O)OC1CCCCC1Oc1ccc(C(C)(C)C)cc1 (stereo not given) | inactive | –
Cc1cccc(N)c1N | inactive | –
N#CC(Br)Br | inactive | –
CCC(C)(C)c1ccc(O)cc1 | inactive | –
O=C1C=CC(=O)C=C1 | inactive | –
NNC(=S)NN | inactive | –
O=[N+]([O-])c1cccc2ccccc12 | inactive | –
O=[N+]([O-])c1ccc(O)c([N+](=O)[O-])c1 | inactive | –
Nc1ccc(-c2ccc(N)c(N)c2)cc1N | inactive | –
Cc1ccc(N)c(N)c1 | inactive | –
CCc1cccc(CC)c1N(COC)C(=O)CCl | inactive | –
CCC(CC)Nc1c([N+](=O)[O-])cc(C)c(C)c1[N+](=O)[O-] | inactive | –
CN(C)c1ccc(C(=O)c2ccc(N(C)C)cc2)cc1 | inactive | –
CCCCN(CCCC)N=O | inactive | –
O=C(O)C(F)(F)C(F)(F)C(F)(F)C(F)(F)C(F)(F)C(F)(F)C(F)(F)F | inactive | –
CCC(C)c1cc([N+](=O)[O-])cc([N+](=O)[O-])c1O (stereo not given) | inactive | –
Cc1ccc2c(c1N)C(=O)c1ccccc1C2=O | inactive | –
CN(C)C(=O)Nc1ccc(Cl)cc1 | inactive | –
CCOCN(C(=O)CCl)c1c(C)cccc1CC | – | -6.64
